Drawing on PubChem BioAssay AID720607 (Broad Institute, 2013), this text covers activity change and activity change, negative = cytotoxicity for 6 molecules.

Each structure is given as a SMILES string. Records with an inconclusive call do not appear. Calls of active or inactive are those of the source.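 Rule for the calls: active = compounds that lower cell viability with a fitted half-maximal potency within a set limit tied to top dose; inconclusive = flat fitted activity from -70 to -30, or unreliable fit; inactive = flat near zero, opposite effect, or weaker potency.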

The assay can be described thus: CCRF-CEM leukemia cell viability loss, dose response, HRAS target identification, CellTiter-Glo ATP luminescence, 8/24/48 h, dry powder (AID 720607). Conditions: 8-48 h; for activity change: top conc, at 35 µM, stronger effect = lower value. (In general: In ATP-based viability assays light output follows the ATP content of the culture.)

With `COc1ccc(N(C(=O)CCl)C(C(=O)NCCc2ccccc2)c2cccs2)cc1Cl` (stereo not drawn), the activity change runs as follows: (8 h series) -85.7%; (24 h series) -98%.

For `C#CCCCC(=O)NCCOCCOCCOc1ccc(N(C(=O)CCl)C(C(=O)NCCc2ccccc2)c2cccs2)cc1Cl` (stereo not drawn), the activity change reads like this: (8 h series) -87.7%; (24 h series) -97.5%.

`Cc1onc(C(=O)N2CCN(C(c3ccncc3)c3ccncc3)CC2)c1[N+](=O)[O-]`: the activity change reads like this: (8 h series) -2.67%; (24 h series) -2.69%. For the same molecule, the activity change, negative = cytotoxicity (at 35 µM (top of the series)) is -4.38% (inactive).

Regarding `Cc1onc(C(=O)N2CCN(C(c3ccc(Cl)cc3)c3ccc(Cl)cc3)CC2)c1[N+](=O)[O-]`, the activity change reads like this: (8 h series) -63.7%; (24 h series) -96.7%.

Regarding `CC(C)(C)OC(=O)NCCOCCOCCOc1ccc(N(C(=O)CCl)C(C(=O)NCCc2ccccc2)c2cccs2)cc1Cl` (stereo not drawn), the activity change is, setting by setting: (8 h series) -88.9%; (24 h series) -98.2%.

For `COC(=O)c1ccc([C@@H]2c3[nH]c4ccccc4c3C[C@@H](C(=O)OC)N2C(=O)CCl)cc1`, the activity change (8 h series) is -77.8% and the activity change (24 h series) is -98.1%.
